Screening data as filed in PubChem BioAssay.
Shown are actives, neighbours in structure and some others; about 2.4% of the full set was active somewhere.
INS promoter inh: TRM-6 insulin promoter activity inhibition | TRM-6 cells (human fetal islet line), insulin promoter-eGFP reporter, imaging; reporter expression induced with tamoxifen | inhibition, % at 2 µM | 130,000 tested, 0.9% active;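 active means inhibition above the mean plus 3 SD, with well images judged a real hit on visual review, cut at about 60% in these data, passing the limit was not always enough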
PGE2 EP2 inh: inhibitors of human EP2 prostaglandin E2 receptor; P43116; C6 glioma cells expressing human EP2, cAMP TR-FRET; cells stimulated with saturating PGE2; 260,000 tested, 0.52% active; inhibition, % at 25 µM;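 active means percent inhibition above 40 after rounding to a whole number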;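 further: rat C6 glioma host cells with rolipram phosphodiesterase inhibitor present; the protocol text gives 20 µM as final concentration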
Target sequence (P43116 whole entry, looked up): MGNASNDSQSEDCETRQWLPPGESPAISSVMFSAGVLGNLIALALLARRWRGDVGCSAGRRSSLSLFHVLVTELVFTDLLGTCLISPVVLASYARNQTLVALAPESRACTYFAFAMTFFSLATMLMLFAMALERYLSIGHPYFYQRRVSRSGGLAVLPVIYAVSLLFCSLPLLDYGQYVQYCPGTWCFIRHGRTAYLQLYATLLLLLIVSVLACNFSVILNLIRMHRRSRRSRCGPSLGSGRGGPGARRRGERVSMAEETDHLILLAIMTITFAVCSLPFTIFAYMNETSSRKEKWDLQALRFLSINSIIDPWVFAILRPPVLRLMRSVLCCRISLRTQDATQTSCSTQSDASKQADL
EP2 mod: EP2 receptor (human) modulation; P43116; EP2-expressing cells, cAMP HTRF FRET, PGE2 co-stimulation; induction, % at 25 µM; 260,000 tested, 0.83% active; AID 940;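 active means compounds whose cAMP rise, as percent of the full-agonist control response, exceeds 60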;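 further: rat C6 glioma line stably carrying human EP2 under a CMV promoter; the protocol text gives 20 µM as final concentration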
S1P4 ag: activates the human S1P4 receptor. activation, % at 4.98 µM. O95977. 220,000 tested, 0.35% active. AID 1509. S1P4-expressing cell line, agonist reporter assay; in the data active means activation above about 11%
S1P3 antag: S1P3 (human) receptor antagonism | Q99500 | CHO S1P3 NFAT-BLA reporter, FRET fluorescence, antagonist mode | inhibition, % at 4.98 µM | 170,000 tested, 0.27% active | AID 485;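 active means inhibition above the plate cutoff, the mean inhibition of test wells on that plate plus 3 SD, cut at about 28% in these data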;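 further: cells challenged with S1P at its EC80 of 0.8 µM; blue over green emission ratio from cleaved BLA substrate after 4 h stimulation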
S1P4 antag: antagonists of human S1P4 receptor | O95977 | S1P4-expressing cells, antagonist mode, reporter read-out | inhibition, % at 4.98 µM | 220,000 tested, 0.26% active | AID 1510; in the data active means inhibition above about 29%
S1P4 ag conf: confirmation of human S1P4 receptor agonists. shares compounds with S1P4 ag. S1P4 agonist cell-based reporter assay. activation, % at 4.98 µM. 740 tested, 7% active; in the data active means activation above about 12%
S1P1 agonist: activates human S1P1, counter-screen for S1P4 agonists | S1P1 agonist cell-based assay, activation | activation, % at 4.98 µM | 740 tested, 4% active | shares compounds with S1P4 ag; in the data active means activation above about 21%
Numbers stand for hits; n = inactive; x = not tested or not shown.

SMILES	INS promoter inh	PGE2 EP2 inh	EP2 mod	S1P4 ag	S1P3 antag	S1P4 antag	S1P4 ag conf	S1P1 agonist
Cc1nn(C)cc1/C=N/NC(=S)Nc1ccc(Cl)cc1Cl	n	n	n	15	n	n	n	n
CCC(CN1CCOCC1)NC(=O)Cc1csc(-c2cccc(F)c2)n1 (stereo unspecified)	x	n	n	x	x	x	x	x
O=C(O/N=C1\CCS(=O)(=O)c2sccc21)c1c(F)cccc1F	n	n	n	33.0	n	n	n	n
c1ccc(-c2cc3nccc(C4CCCNC4)n3n2)cc1 (stereo unspecified)	x	n	n	x	x	x	x	x
CCC(=O)N/C(N)=N/c1nc(C)c2cc(C)c(C)cc2n1	x	n	n	11.6	n	n	n	n
O=C(O)c1c2c(nc3ccc(F)cc13)CCCC2	x	n	n	x	x	x	x	x
CCCOc1ccccc1C1C(C(=O)OC)=CN(C(C)C)C=C1C(=O)OC	n	n	n	18	n	n	n	n
Cc1nc2c(c(=O)[nH]1)CCN(Cc1ccccc1)C2	x	n	n	x	x	x	x	x
COc1ccc(CCNC(=O)Cn2c(=O)n(-c3ccc(F)cc3F)c(=O)c3sccc32)cc1OC	n	n	n	n	n	n	x	x
COC(=O)c1cc(C#N)c(SCc2ccccc2)nc1C	x	n	n	n	x	n	x	x
Cc1cc2cc(C3C(C#N)=C(N)OC4=C3C(=O)CC(C)(C)C4)c(=O)[nH]c2cc1C (stereo unspecified)	x	n	n	x	x	x	x	x
COc1cccc(NC(=O)CN(c2cccc(C(F)(F)F)c2)S(C)(=O)=O)c1	x	n	n	11.7	n	n	n	n
CC(C)(C)C(=O)Cn1c(=O)n(-c2ccc(F)cc2F)c(=O)c2sccc21	n	n	n	95	n	n	n	n
Cc1ccc(C(=O)/C=C2/NC(=O)CS2)cc1	x	n	n	19.9	x	n	n	n
CCCn1c(SCC(=O)NCC2CCCO2)nc2c1c(=O)n(C)c(=O)n2C (stereo unspecified)	x	n	n	34	n	n	n	n
Cc1cccc2cc(C#N)c(NCCCNS(=O)(=O)c3cccc(F)c3)nc12	x	n	n	x	x	x	x	x
CCN(CC)C(=O)c1sc(NC(=O)c2ccoc2C)c(C(=O)OC)c1C	n	n	n	n	n	n	x	x
Cc1ccc(OCc2nnc(SCC(=O)c3ccccc3)n2-c2ccccc2)cc1	n	n	n	n	x	n	x	x
Cc1cccc(C)c1Nc1nnc(SCC(=O)c2ccc(Br)s2)s1	x	n	n	34	n	n	n	n
Oc1ccc(-n2cnnn2)cc1	n	n	n	30	x	n	n	n
CCOC(=O)c1cc2c(=O)n3ccccc3nc2n(CCOC)c1=NC(=O)C(C)(C)C	n	n	n	n	x	n	x	x
COc1ccc(NC(=O)c2cccs2)cc1	n	n	n	n	x	n	x	x
O=C(OCn1nnc2ccccc2c1=O)c1cc(-c2ccccc2Cl)nc2ccccc12	x	n	n	n	n	n	x	x
CCOc1cc(CN2CCc3c(nc(N4CCCC4)[nH]c3=O)C2)ccc1O	x	x	n	x	x	x	x	x
Cc1cc(C)cc(N(CC(=O)Nc2ccc3c(c2)OCCO3)S(C)(=O)=O)c1	x	n	n	x	x	x	x	x
SMILES	INS promoter inh	PGE2 EP2 inh	EP2 mod	S1P4 ag	S1P3 antag	S1P4 antag	S1P4 ag conf	S1P1 agonist
COc1ccc(/C=C/c2nc3ccccc3c(=O)n2C)cc1	x	n	n	x	x	x	x	x
COCCNC(=O)c1ccc2c(=O)n(Cc3ccco3)c(SCC(=O)NC3CCCC3)nc2c1	x	n	n	12	x	n	n	n
COc1ccc([N+](=O)[O-])cc1NC(=O)Cc1ccc(Cl)cc1	n	n	n	15	n	n	n	n
O=C(NCc1ccc(-c2nc3ccccc3s2)cc1)c1ccc(Br)o1	x	n	n	n	n	n	x	x
COc1cc(C(=O)NCc2ccncc2)cc(OC)c1OC	x	n	n	14	n	n	n	n
CCCCC(=O)NCCc1ccc(OC)cc1	n	n	n	26	x	n	n	n
CCn1c(N2CCN(N=O)CC2)nc2c1c(=O)n(C)c(=O)n2C	x	n	n	x	x	x	x	x
CC(C)(C)NC(=O)CN1CCC(c2ccc3c(c2)OCO3)CC1	x	x	n	x	x	x	x	x
CCc1nc2ccc(NC(=O)c3cc(=O)c4cc(C)c(C)cc4o3)cc2[nH]1	x	n	n	x	x	x	x	x
O=C(CN1C(=O)NC2(CCSC2)C1=O)N1CCN(c2ccc(F)cc2)CC1 (stereo unspecified)	n	n	x	18	x	n	n	n
COc1cc(C=O)ccc1OCCOCCOc1ccc(Cl)cc1	n	n	n	n	x	n	x	x
COc1ccc([C@@H]2C[C@H](C(=O)NCCN3CCOCC3)N(C)S(=O)(=O)N2)cc1OC	x	x	n	x	x	x	x	x
COc1ccc(OCCOCCOc2ccc(C)cc2[N+](=O)[O-])cc1	n	n	n	30	n	n	n	n
COc1ccccc1Nc1ccc(N)cc1	n	n	n	12.8	n	n	n	n
CCOc1ccc(C(=O)NCC(c2cccs2)N(C)C)cc1 (stereo unspecified)	n	n	n	15	n	n	n	n
COc1ccc(C(=O)NC(=S)Nc2ccc(S(=O)(=O)Nc3cc(OC)ncn3)cc2)cc1	x	n	n	x	x	x	x	x
COc1cc(OC)c(-c2nc3cnccn3c2NCC2CCCO2)cc1OC (stereo unspecified)	x	x	n	x	x	x	x	x
O=C(Cn1cnc2ccccc21)N1CCN(S(=O)(=O)c2ccccc2)CC1	x	n	n	15	n	n	n	n
Cc1cc(C(=O)CN2C(=O)C(=O)N(Cc3ccccc3)C2=O)c(C)n1-c1ccccc1F	n	n	n	13	n	n	n	n
O=S(=O)(c1ccc(N2CCC(c3ccc(Cl)cc3)=N2)cc1)N(CCO)CCO	n	n	n	21.5	x	n	21.1	68.8
O=C(O)c1cc2cc(Cl)ccc2[nH]1	x	n	n	x	x	x	x	x
Cc1ccc(C(=O)N/N=C/c2ccc3c(c2)OCO3)o1	n	n	n	n	n	n	x	x
O=C(CC1CC2CCC1C2)NCc1cccs1 (stereo unspecified)	x	n	n	n	n	n	x	x
CCOc1nc2c(c(=O)n(C)c(=O)n2C)n1Cc1ccccc1F	x	n	n	x	x	x	x	x
CCOC(=O)c1sc(NC(=O)COc2ccc(Cl)c(C)c2)c(C#N)c1C	x	n	n	x	x	x	x	x
SMILES	INS promoter inh	PGE2 EP2 inh	EP2 mod	S1P4 ag	S1P3 antag	S1P4 antag	S1P4 ag conf	S1P1 agonist
Cc1ccc2cc(CN(CCCN(C)C)C(=O)Nc3ccc(F)cc3)c(=O)[nH]c2c1C	x	n	n	x	x	x	x	x
Cc1cc2cc3c(cc2nc1SCC(=O)O)CCC3	x	n	n	43	n	n	n	n
CSc1ncccc1C(=O)OCC(=O)Nc1ccc(S(=O)(=O)N2CCCC2)cc1	n	n	n	58.2	n	n	n	n
CC(=O)Oc1cc2oc(=O)c3c(c2cc1Cl)CCC3	x	n	n	15	n	n	n	n
COc1ccc(-c2nnn(CC(=O)N(CCO)C(C(=O)NC3CCCC3)c3ccncc3)n2)cc1 (stereo unspecified)	n	n	n	76	n	n	n	n
COCC(O)CN1CCN(C(=O)c2nnn(-c3ccccc3)c2C)CC1 (stereo unspecified)	x	n	n	x	x	x	x	x
